SKKanGAS inh: S. pyogenes SKKanGAS growth inhibitors in kanamycin, primary screen, streptokinase expression inhibitor project, SKKanGAS strain, BacTiter-Glo luminescence | 6 h | inhibition, % at 7.5 µM | hit rate 1.3% among 300,000;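 active means mean replicate score, as percent of positive control median, at least 50; inconclusive means mean below 50 but one replicate at or above 50; inactive means mean and every replicate below 50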;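 further: strain carries kanamycin resistance gene driven by streptokinase promoter and grows in 40 µg/ml kanamycin; loss of luminescence reflects streptokinase promoter inhibition or plain growth inhibition; 0% = median of DMSO wells and 100% = positive control at its reference dose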
Beta apoptosis: inhibitors of cytokine-induced beta cell apoptosis, primary screen, luminescence. protection from apoptosis, % (test concentration not listed). INS-1E cytokine-induced death, ATP luminescence, 48 h; percent of positive-control rescue, neutral wells zero. AID 435005, 2010. hit rate 0.8% among 300,000;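 active means Every replicate reaches about 75%, or at least half do and their mean reaches it too, limit read from the data; inconclusive means At least half of replicates reach the limit but their mean does not; inactive means Under half of replicates reach the limit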;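 further: 0% = cytokine-treated negative control wells and 100% = positive control rescue; higher means more ATP so stronger rescue from cytokine killing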
Mdm2-MdmX inh: inhibitors of human Mdm2-MdmX association, primary screen, cell-based, luminescence, split luciferase, SaOS-2, uHTS; hit rate 3% among 330,000; SaOS-2 split-luciferase Mdm2/MdmX complementation; AID 485346, 2010; inhibition, % at 8 µM;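 active means inhibition of at least 50% at 8 µM in the primary screen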
Target sequence (O15151 whole entry, looked up): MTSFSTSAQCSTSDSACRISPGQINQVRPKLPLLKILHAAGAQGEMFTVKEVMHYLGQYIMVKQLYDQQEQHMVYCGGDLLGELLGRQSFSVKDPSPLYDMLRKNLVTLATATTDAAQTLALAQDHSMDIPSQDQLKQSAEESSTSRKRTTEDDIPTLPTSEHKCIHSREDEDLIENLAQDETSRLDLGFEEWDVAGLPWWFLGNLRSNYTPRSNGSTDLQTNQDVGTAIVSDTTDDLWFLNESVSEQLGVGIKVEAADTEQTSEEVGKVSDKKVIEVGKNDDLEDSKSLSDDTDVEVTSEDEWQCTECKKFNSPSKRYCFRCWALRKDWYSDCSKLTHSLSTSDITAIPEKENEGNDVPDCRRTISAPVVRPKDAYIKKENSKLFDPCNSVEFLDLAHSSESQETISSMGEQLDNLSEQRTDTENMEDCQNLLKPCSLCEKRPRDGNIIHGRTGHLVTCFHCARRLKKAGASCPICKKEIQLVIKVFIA
Target sequence (Q00987 whole entry, looked up): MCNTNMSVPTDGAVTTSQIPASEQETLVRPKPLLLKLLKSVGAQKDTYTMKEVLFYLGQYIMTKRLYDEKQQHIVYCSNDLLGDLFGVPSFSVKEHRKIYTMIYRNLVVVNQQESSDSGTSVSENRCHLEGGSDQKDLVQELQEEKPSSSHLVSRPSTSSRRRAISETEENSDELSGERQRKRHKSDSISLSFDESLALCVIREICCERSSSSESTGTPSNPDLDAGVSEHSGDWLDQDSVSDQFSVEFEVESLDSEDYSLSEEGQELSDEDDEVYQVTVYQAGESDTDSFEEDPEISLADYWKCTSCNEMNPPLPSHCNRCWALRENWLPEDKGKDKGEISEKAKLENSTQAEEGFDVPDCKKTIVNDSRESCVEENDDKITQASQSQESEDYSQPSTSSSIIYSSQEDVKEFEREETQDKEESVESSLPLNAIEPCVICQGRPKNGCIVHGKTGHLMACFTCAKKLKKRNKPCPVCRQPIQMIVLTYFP
Calb FLC: C. albicans growth inhibition with fluconazole, primary screen, CaCi-2 strain, Alamar Blue fluorescence; C. albicans CaCi-2 (fluconazole-resistant clinical isolate) + fluconazole, 48 h; growth inhibition, % (no concentration beside the values); hit rate 0.57% among 300,000;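 active means growth inhibition above about 58% in most replicates, limit read from the data, passing the limit was not always enough; inconclusive means exactly half the replicates above a set limit; inactive means most replicates below a set limit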;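 further: all wells also contain fluconazole at 8 µg/ml as a sub-toxic cotreatment; 0% = median of DMSO wells and 100% = median of geldanamycin control wells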
CSC inhib: cancer stem cell viability inhibitors, primary screen, luminescence. hit rate 1.1% among 300,000. cancer stem cell-like cells viability. inhibition, % at 7.5 µM; in the data active means inhibition above about 75%; inconclusive means no clear call, values can overlap the other calls; tested in HMLE shEcad cells
MPTP block: mitochondrial permeability transition pore inhibitors, primary screen, biochemical, isolated mouse mitochondria, absorbance | Ca2+ swelling absorbance, 30 min | inhibition, % at 10 µM | hit rate 1.4% among 360,000;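 active means inhibition of 50% or more, scaled per plate between neutral and stimulator controls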;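 further: 0% = DMSO wells given calcium and 100% = 1 mM EGTA wells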
Rh123 counter: fluorescence retest of MPTP screen hits in isolated mitochondria, single concentration | shares compounds with MPTP block | membrane potential, Rhodamine 123 fluorescence | inhibition, % at 10 µM | hit rate 78% among 5,000 | AID 624504, 2012; in the data active means inhibition above about 22%;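 further: 0% = DMSO vehicle and 100% = positive control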
MPTP abs DR: mitochondrial permeability transition pore inhibitors, dose response, biochemical, absorbance, uHTS hits; hit rate 58% among 780; AID 651561, 2012; IC50, µM; isolated mitochondria swelling; shares compounds with MPTP block; in the data active means IC50 below about 20 µM
MPTP counter DR: fluorescent counter-screen in isolated mitochondria, dose response, counter-screen for MPTP inhibitor project, biochemical, fluorescence, uHTS hits; shares compounds with MPTP block; isolated mitochondria counterscreen, fluorescence read-out; IC50, µM; hit rate 49% among 780; in the data active means IC50 below about 80 µM
The depositor's hits bear a star; ? = inconclusive; · = no result shown. An excerpt weighted towards active compounds, which were near 5.4% of everything screened.

SMILES	SKKanGAS inh	Beta apoptosis	Mdm2-MdmX inh	Calb FLC	CSC inhib	MPTP block	Rh123 counter	others
CC1Cc2cc(S(=O)(=O)NCc3ccccc3)ccc2N1C(=O)C1CCC1 (configuration not stated)	6	7	-2	0	5	72*	53*
CCOC(=O)C(C)CC(C)C(=O)N1CCOCCOCCN(C(=O)C(C)CC(C)C(=O)OCC)CCOCC1 (configuration not stated)	-2	6	10	-1	·	-1	·
CCN(CC)c1ccc(C(=O)NN)cc1	-1	-3	-8	42	13	2	·
CCCCOc1ccc(CC(=O)NCC(=O)O)cc1	-17	1	11	-14	-18	0	·
O=C(NCc1csc2ccc(Cl)cc12)Nc1ccccc1	6	0	21	17	26	85*	75*
CCN(C1CCCCC1)S(=O)(=O)c1ccc(S(=O)(=O)NCc2ccncc2)cc1	4	103*	23	-9	17	98*	93*
COC(=O)c1ccccc1OCCCOc1ccc(C=O)cc1OC	-4	-12	-32	-15	-14	58*	-8	MPTP abs DR=11*;MPTP counter DR=>80
CCOc1ccc(N2C(=O)CC(N3CCN(c4ccc(Cl)cc4)CC3)C2=O)cc1 (configuration not stated)	2	-2	22	-5	0	1	·
O=C1CC(c2ccccc2)=NN1c1nc(-c2ccccc2)cs1	?	-1	4	?	44	67*	42*
S=C(Nc1ccc(Br)cc1)NC1CCCCC1	-3	·	-19	-1	·	97*	99*
COC(=O)COc1ccc(S(=O)(=O)NCc2ccncc2)cc1	10	-1	26	-1	6	85*	87*
CC(=O)N1CCN(C(=S)c2ccc([N+](=O)[O-])cc2)CC1	1	0	22	3	-3	119*	0	MPTP abs DR=>100;MPTP counter DR=>80
S=C(NCCc1ccccc1)Nc1ccccc1N1CCOCC1	-7	-8	5	-6	-4	1	·
COc1ccc(-c2csc(NS(=O)(=O)c3ccc([N+](=O)[O-])cc3)n2)cc1	11	3	-36	4	-13	84*	78*
CCOC(=O)[C@]12CCCC=C1N(Cc1ccccc1)C(=O)[C@H](CC(=O)NCc1cccs1)C2	·	·	·	·	·	-1	·
Cc1nn(C(C)C(=O)Nc2ccc(Cl)cn2)c(C)c1[N+](=O)[O-] (configuration not stated)	0	-4	-2	2	-3	2	·
COc1ccc(-n2nnnc2CNC(=O)C(=O)c2c[nH]c3ccccc23)cc1	-4	·	-3	7	-2	-1	·
CCCc1cc(=O)[nH]c(SCC(=O)NCc2ccc3c(c2)OCO3)n1	0	-6	-22	-7	-14	3	·
NC(=S)n1[nH]c(-c2ccc([N+](=O)[O-])cc2)c(N=Nc2cccc([N+](=O)[O-])c2)c1=O	-35	·	·	100*	·	108*	76*
Cn1c(NCC(O)c2ccccc2)nc2c1c(=O)n(Cc1ccc(Cl)cc1)c(=O)n2C (configuration not stated)	11	6	3	-13	4	-3	·
CCc1ccc(NC(=O)CC2C(=O)N(c3cccc(OC)c3)C(=O)N2CCOC)cc1 (configuration not stated)	-3	-2	19	-8	-14	0	·
CC(=O)Nc1ccc(C(=O)NNS(=O)(=O)c2ccc(C)cc2)cc1	-3	·	33	-7	2	0	·
Cc1cc(C)n(-c2ccc(NC(=O)C3CCCCN3C(=O)c3sccc3C)cc2)n1 (configuration not stated)	0	·	-11	-7	2	-1	·
N#CC(C#N)=NNc1ccc(S(=O)(=O)N2CCCC2)cc1	12	-9	13	3	2	99*	90*
c1cncc(CNc2nc(-c3cccnc3)nc3ccccc23)c1	4	5	12	1	0	0	·
SMILES	SKKanGAS inh	Beta apoptosis	Mdm2-MdmX inh	Calb FLC	CSC inhib	MPTP block	Rh123 counter	others
Cc1ccc(CNc2nc(C)nc3sc4c(c23)CCC4)cc1	17	71	-4	23	9	62*	81*
O=[N+]([O-])c1cccc(NC(=S)NCCc2ccccc2)c1	-15	5	-11	-79	11	95*	96*
CC(C)NC(=O)c1c(CSc2ccc(Cl)cc2)noc1C(=O)NCc1ccccc1	30	-3	21	2	25	-1	·
Cc1cc(Oc2ccccc2)nc(SCC(=O)Nc2ccc(Cl)c(Cl)c2)n1	38	-7	1	-1	27	73*	72*
COc1ccccc1C(=O)NCc1nnc(SCC(=O)Nc2nccs2)n1C	-1	1	18	-2	-15	0	·
COc1ccc(Cc2nnc(NN)[nH]c2=O)cc1OC	2	·	-9	3	·	-2	·
Cc1nc2ccccc2n2c(-c3ccccc3)c3c(=O)n(C)c(=O)n(C)c3c12	0	3	18	13	-10	-1	·
CC(C)n1cc(/C=C2\NC(=O)N(c3cccc(Cl)c3)C2=O)c2ccccc21	-2	-6	40	13	40	2	·
O=C1C(Oc2ccccc2)C(c2cccs2)N1Cc1ccc2c(c1)OCO2 (configuration not stated)	10	10	10	-23	16	2	·
O=S(=O)(c1ccc(NC(=S)NCCC(c2ccccc2)c2ccccc2)cc1)N1CCOCC1	17	4	15	18	35	97*	80*
COC(=O)c1cccc(NC(=O)Nc2ccc(Cl)cc2Cl)c1	-10	6	19	1	2	84*	75*
O=C(Nc1ccc(OC(F)(F)F)cc1)Oc1ccccc1N1CCCCC1	10	-3	3	-2	25	82*	89*
CC(C)(C)N(NC(=O)Nc1ccc(F)cc1)C(=O)c1ccccc1	-2	·	-23	-21	·	-1	·
Cc1ccc(NC(=S)Nc2nc(CC(=O)Nc3ccccc3)cs2)cc1	22	12	4	20	-4	78*	84*
COc1ccc(S(=O)(=O)N2CCOC23CCN(S(=O)(=O)c2c(C)cc(C)cc2C)CC3)cc1	1	3	4	-3	3	-1	·

Screens deposited in PubChem by several laboratories.
